# GAA850 FXN act: frataxin GAA850 promoter activation. AID 540364. activation, % at 6 µM. HEK293 lucGAA850 FXN promoter luciferase reporter, 24 h; percent of 10 µM SAHA response. actives 0.56% (n = 360,000);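 active means activation above the average of all compounds screened plus 3 SD, cutoff fixed separately per campaign, cut at about 7.5% in these data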
# HSP90 refold inh: inhibitors of HSP90 luciferase refolding in rabbit reticulocyte lysate | actives 0.91% (n = 290,000) | luciferase refolding luminescence, 3 h | inhibition, % at 5.6 µM | AID 1789;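 active means inhibition above the screen-wide mean plus 3 SD, computed separately per campaign, cut at about 16% in these data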;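 further: inhibitors lower the luminescence because luciferase stays unfolded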
# HSF1 inh: HSF1 inhibition. actives 0.77% (n = 300,000). AID 2098. activity change, negative = inhibition, % at 7.5 µM (by protocol). NIH3T3-HGL HSE-luciferase, MG132-induced, luminescence 8 h; active compounds read low;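 active means more than half of replicate wells show activity change below -50%, luminescence cut by over half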;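 further: luciferase reports HSF-1 transcriptional activity via heat shock element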
# AI-2 QS modul: modulators of Vibrio harveyi AI-2 quorum sensing system | actives 0.4% (n = 300,000) | Vibrio harveyi JMH597 AI-2 luminescence/OD600 ratio, 9 h; active compounds read low; strain lacks LuxN and CqsS sensors; 0 = neutral-control median | AID 2094 | activity change, % at 7.5 µM; in the data active means activity change below about -75%, passing the limit was not always enough;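 further: luminescence divided by OD600 gain over 9 h not by final OD600 alone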
# PG9 binder: small molecules binding HIV-1 gp120 antibody PG9; TR-FRET gp120-PG9 antibody binding; inhibition, % at 6.7 µM; actives 0.43% (n = 360,000); AID 624416; in the data active means inhibition above about 8.5%
# SMARCA2 activ: activators of SMARCA2 function. actives 1% (n = 370,000). activation, % at 9.1 µM. MG213 cells, MMTV-luciferase reporter, dexamethasone, overnight. AID 652017; in the data active means activation above about 7.8%
# GAA30 FXN cntr: activates GAA30 frataxin promoter, counter-screen for GAA850 activators; shares compounds with GAA850 FXN act; HEK293 lucGAA30 FXN promoter luciferase, 24 h; DMSO = 0%, 5 µM ipriflavone = 100%; activation, % at 6 µM; actives 66% (n = 1,900); AID 588350;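 active means mean activation above the mean of solvent-only control wells plus 3 SD, cut at about 22% in these data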;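 further: counterscreen of GAA850 promoter hits where activity marks nonselective or luminescence artifacts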
# FXN GAA850 conf: GAA850 FXN promoter activation confirmation | HEK293 lucGAA850 FXN promoter luciferase reporter, 24 h; 100% = activation by SAHA | shares compounds with GAA850 FXN act | activation, % at 6 µM | AID 588351 | actives 86% (n = 1,900);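 active means mean activation above a set limit taken from the primary screen, cut at about 8% in these data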
# Hits are given with their value; . = inactive; ? = inconclusive; / = no result shown. The list is not random: actives were taken first. Their share in the collection is about 3.4%.
SMILES,GAA850 FXN act,HSP90 refold inh,HSF1 inh,AI-2 QS modul,PG9 binder,SMARCA2 activ,GAA30 FXN cntr,FXN GAA850 conf
O=C(N[C@H](C(=O)N1CCC[C@H]1C(=O)NCCc1ccccc1Cl)c1ccccc1)c1ccco1,/,/,/,/,.,.,/,/
CC(C)(C)c1nc2ccccc2c2nnc(SCC(=O)NCc3ccco3)n12,.,.,.,.,.,.,/,/
CN(C)c1nc(OCCOC(=O)COc2ccc(Cl)cc2Cl)nc(N(C)C)n1,.,.,.,.,.,.,/,/
CC(C)(C)c1cc(N2CCOCC2)n2ncc(-c3ccccc3)c2n1,.,.,.,.,.,.,/,/
Cc1c(Cl)cccc1N=Cc1ccc([N+](=O)[O-])s1,9.2,.,.,.,.,.,.,.
CCN(C[C@H]1N[C@@](CC)(C(=O)OC)[C@H]2C(=O)N(Cc3ccccc3)C(=O)[C@@H]12)C(=O)Nc1ccc(Cl)cc1,15,/,/,/,.,.,31,14
Cc1ccc(-c2nnn(CC(=O)N(CC3CCCO3)C(C(=O)NC3CCCCC3)c3ccc(F)cc3)n2)o1 (stereo not drawn),8.3,.,.,.,.,.,22,8.4
CC(C)C(C(=O)NCc1ccccc1)N1CCN(CCN2CCOCC2)CC1 (stereo not drawn),/,/,/,/,.,.,/,/
Cc1ccc2nc(-c3ccc4c(c3)NC(=O)CO4)cn2c1,8.5,.,.,.,.,.,98.0,30.2
COc1cccc(NC(=S)N2CCCC2)c1,.,.,.,.,.,.,/,/
COc1cccc(/C=N/Nc2nc(Nc3ccccc3)nc(-n3nc(C)cc3C)n2)c1O,12,.,.,.,.,.,.,15
CCOC(=O)c1c(CSC(=N)N)n(-c2ccc(C)cc2)c2cc(Br)c(OC(C)=O)cc12,12,.,.,.,.,.,.,38
COc1cc(C=NNc2ccccc2)ccc1OC(=O)c1ccccc1,.,/,/,/,.,.,/,/
CCCCS/C(N)=N/N=C/c1ccccc1O,7.7,.,.,.,.,.,110,28
COc1ccc(-c2nnc(N)s2)cc1,.,.,/,/,.,.,/,/
CC(C)C[C@H](NC(=O)N1CCOCC1)C(=O)N1CCC[C@H]1C(=O)NCc1ccccc1,/,/,/,/,.,.,/,/
CS(=O)(=O)c1ncc(Cl)c(C(=O)Nc2ccc(OC(F)F)cc2)n1,68.4,.,-91.2,?,/,/,.,.
CC1(Cc2ccc(Cl)cc2)C(=O)Nc2ccc(S(=O)(=O)NC3CCCCC3)cc21 (stereo not drawn),8.3,/,/,/,.,.,.,.
CCOc1ccc(NS(=O)(=O)c2ccc(C(=O)N(C)CCc3ccc(OC)c(OC)c3)cc2)cc1,9.7,.,.,.,.,.,27,15
CCOC(=O)c1cnc(SCc2ccccc2)nc1N,9.9,.,.,.,.,.,117.3,39.2
CC(=O)Cn1nnc2sc3c(c2c1=O)CCC(C(C)(C)C)C3 (stereo not drawn),8.2,.,.,.,.,.,119,45
CC(=O)CC[C@H]1CC[C@]2(CCCN(C(=O)c3ccccc3)C2)O1,/,/,/,/,/,.,/,/
COCc1cc(C)nc(SCC(=O)c2ccc(O)c(O)c2)c1C#N,10,.,.,.,.,.,40,18
Nc1[nH]c(C(=O)c2ccccc2)c(-c2ccccc2)c1C(=O)NCCc1c[nH]c2ccccc12,/,/,/,/,.,.,/,/
COc1ccc(OCCOc2ccc(C)nc2[N+](=O)[O-])cc1,7.7,.,.,.,.,.,78.1,24.4
SMILES,GAA850 FXN act,HSP90 refold inh,HSF1 inh,AI-2 QS modul,PG9 binder,SMARCA2 activ,GAA30 FXN cntr,FXN GAA850 conf
O=C(c1cc2cc3ccc(Cl)cc3nc2o1)N1CCN(Cc2ccc3c(c2)OCO3)CC1,.,/,/,/,.,.,/,/
O=C(COc1ccc(F)cc1)Nc1ccc2c(c1)OCCO2,7.7,.,.,.,.,.,77,22
O=C(NCCc1ccc(O)c(O)c1)C1COc2ccccc2O1 (stereo not drawn),8.8,.,.,.,.,.,.,18
C[C@H]1CN([C@@H](C)CO)C(=O)c2c(c3ccccc3n2C)-c2ccccc2CO[C@H]1CN(C)Cc1cccc(F)c1,12,/,/,/,.,.,23,9.9
CC1(C)CC(=O)c2ccc(OCc3ccc([N+](=O)[O-])cc3)cc2O1,8.4,.,.,.,.,.,136,50
COC(=O)[C@]12C[C@H](CC(=O)NCCc3ccccc3OC)C(=O)N(CCC3=CCCCC3)C1=C[C@H](COCc1ccccc1)O[C@@H]2C,/,/,/,/,.,.,/,/
C=CCN1C(=O)[C@]2(OCCC=C[C@H]2C)c2cc(OC)ccc21,/,/,/,/,.,.,/,/
COc1ccccc1NC(=O)c1cnc(SCC(=O)NCC2CCCO2)n(C)c1=O (stereo not drawn),9.5,/,.,.,.,.,.,24
O=C(NCC1COc2ccccc2O1)c1ccccc1 (stereo not drawn),7.6,.,.,.,.,.,88,27
COc1cccc(C(=O)N[C@H](C(=O)N2CCC[C@H]2C(=O)NC2CCCC2)c2ccccc2)c1,/,/,/,/,.,.,/,/
CCOC(=O)CSc1nc(N)c(C#N)c(-c2ccc(OCC)cc2)c1C#N,13,.,.,.,12,.,.,9.1
COC(=O)[C@]12C[C@H](CC(=O)NCc3cccc(C(F)(F)F)c3)C(=O)N(CCC3=CCCCC3)C1=C[C@H](COCc1ccccc1)O[C@@H]2C,/,/,/,/,.,.,/,/
COc1ccc(/C=N\NC(=O)Cc2cccs2)c(OC)c1OC,/,/,/,/,/,.,/,/
O=C(Nc1cccc2nsnc12)c1ccc2c(c1)OCO2,.,.,.,.,.,.,/,/
COCCN1Cc2cc(C(=O)OC)c3c(c2C1=O)c1cc(OC)ccc1n3S(C)(=O)=O,/,/,/,/,.,.,/,/
OC12CCCCC1C(c1ccc3c(c1)OCO3)N(Cc1ccc(F)cc1)CC2 (stereo not drawn),15,.,.,.,.,.,.,12
Cc1cc(N2CCN(CC(C)(C)O)C[C@H]2C)ccc1N1CCN(CC(C)(C)O)[C@H](C)C1,/,/,/,/,.,.,/,/
O=C(Cc1c[nH]c2ccccc12)Nc1ccc(Nc2cccnc2)c(-c2ccc(OC(F)(F)F)cc2)c1,/,/,/,/,.,.,/,/
Clc1ccc2c(N/N=C/c3ccccc3Br)ccnc2c1,.,.,.,.,.,.,/,/
COc1cc(OC)nc(Nc2nc(C(N)Cc3ccc(Cl)cc3)cs2)n1 (stereo not drawn),.,/,/,/,.,.,/,/
Cc1sc2nc(SCC(=O)c3ccc(O)c(O)c3)n(C)c(=O)c2c1C,/,/,/,/,/,.,/,/
COC(=O)/C=C1\OC(C)c2ccccc21 (stereo not drawn),/,/,/,/,.,.,/,/

# High-throughput results (PubChem)
